Test results: the supplement of paper PMC11417369
Whole data set: some 25,000 sequences, median “ln(normalized median fluorescence intensity)” near 7.1, cut for the highest 2% near 10. The entries come from a sample that favours the highest values as a whole.

The sequences below were run on PfSIP2 AP2 domain 1 (GST-tagged) (assay: gcPBM binding intensity (ln(normalized median fluorescence intensity)); higher = stronger DNA binding).
In short: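 Probes on an Agilent 4 × 180k array were primer-extended, double-stranded and 36 bp long, taken from intergenic genomic regions, with negative controls added. GST-tagged P. falciparum DNA-binding domains from E. coli, about 25 μg on average, were applied to the array for 1 h in 1× PBS containing 1% milk, 0.2 mg/ml BSA, 0.5% salmon testes DNA and 0.03% Triton X-100. Binding intensity, obtained after Alexa488 anti-GST antibody detection and a 488 nm scan, is the highest Masliner-normalised natural-log median intensity across replicate spots of either probe orientation.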
With “GTAATTTTATATGGTTGTACATATATATATATATAT [XGTACX_site6659]” the “gcPBM binding intensity (ln)” value was 9.68.
“TATTAATATTTACACACATGCGCACACATAAATAAA [TGCATGCA_site609]” was tested, and the “gcPBM binding intensity (ln)” value was 9.31.
For “ATATATAATAATTGTAGTACAATTAATAAATAAAAT [XGTACX_site3840]”, the “gcPBM binding intensity (ln)” value was 7.08.
For “CTTTTAAATTATTTTTGTACATAATTATATATATAT [XGTACX_site4128]”, the “gcPBM binding intensity (ln)” value was 8.44.
For “AATATATACCAACATAAATATATATATATATATATA [TGCATGCA_negctrl_site334]”, the “gcPBM binding intensity (ln)” value was 9.89.
“ATTTTTTTTTTTTTATGTACATATTAAAAAAAATAT [XGTACX_site1829]” was tested, and the “gcPBM binding intensity (ln)” value was 7.01.
For “ATGTATTTATTATTTAGTACACATTATTTTCTTATA [XGTACX_site6365]”, the “gcPBM binding intensity (ln)” value was 7.05.
In the case of “TAAAAAATTATTAAACGTACGAGACTTTTTATCAGT [XGTACX_site2219]”, the “gcPBM binding intensity (ln)” value is reported as 7.05.
For “AATGTAGAAATGGGTGCACACACATATATAATATAT [CACACA_site8799]”, the “gcPBM binding intensity (ln)” value was 11.7.
For “TACGTAATAATATGCACACAAATAAACTTTATAAAT [CACACA_site3501]”, the “gcPBM binding intensity (ln)” value was 8.22.
“AAATATAAGAAAAAGGTGCTTTTTTTTTTTTTTTTT [GTGCAC_site9700]” was tested, and the “gcPBM binding intensity (ln)” value was 8.42.
In the case of “AAAAAAAAAAAGTGCACACATAAAAATATGATCTAA [CACACA_site572]”, the “gcPBM binding intensity (ln)” value is reported as 11.5.
“ATATGGATTATACATACATGCATACATACATACATA [TGCATGCA_site475]” was tested, and the “gcPBM binding intensity (ln)” value was 7.1.
In the case of “ATGTATATATTTACGTGTACATATTCATGTGATATC [XGTACX_site5871]”, the “gcPBM binding intensity (ln)” value is reported as 7.
With “ATTCCTTGGTTGTATAGTACTTTGGTTAAACATAAA [XGTACX_site6967]” the “gcPBM binding intensity (ln)” value was 7.4.
For “TCTTTGTATATATGTTCATTTGTAATATATATTCAT [TGCATGCA_negctrl_site467]”, the “gcPBM binding intensity (ln)” value was 7.18.
In the case of “TTCTTTGTAGTATATTAACACACAACTGTTTATAAT [CACACA_site9305]”, the “gcPBM binding intensity (ln)” value is reported as 7.27.
In the case of “AAAATTAATATCTTGGTGCATTTTTTAATATTATTA [GTGCAC_site9638]”, the “gcPBM binding intensity (ln)” value is reported as 10.
In the case of “ATATGTAAAATATGGTGTACAATCAAATAAAAAAAA [XGTACX_site6270]”, the “gcPBM binding intensity (ln)” value is reported as 7.16.
With “AACAAGTTGCATGGTGCACACATGTATATATATCTA [CACACA_site2548]” the “gcPBM binding intensity (ln)” value was 11.6.
“TAAATGTTTCTCAAAAGTACACATGTGATATTTCTT [XGTACX_site2065]” was tested, and the “gcPBM binding intensity (ln)” value was 6.84.
“ATATAAAATCAACAAAAAAAAAAAATATATATATAT [XGTACX_negctrl_site251]” was tested, and the “gcPBM binding intensity (ln)” value was 9.03.
With “CGAACTGCACTTTTTAGTACTTAATAATTATTTTTT [XGTACX_site2446]” the “gcPBM binding intensity (ln)” value was 8.47.
“ATCATATGTATGGTGGTGCATTATGCATGAATTTTA [GTGCAC_site9798]” was tested, and the “gcPBM binding intensity (ln)” value was 10.2.
For “TATATGTTTACTTAATGTACTTACATTTTTATAACA [XGTACX_site1100]”, the “gcPBM binding intensity (ln)” value was 6.91.
In the case of “TATATATATATGTGCACACATAATAAAAAAAAAAAT [CACACA_site3831]”, the “gcPBM binding intensity (ln)” value is reported as 9.49.
With “AATCATTTATTGATGGTGCAATATACCATCTAATGA [GTGCAC_site9440]” the “gcPBM binding intensity (ln)” value was 9.44.
With “TATTAAAAATGTTAAGTGCAAAAATAAAAATTGTGG [GTGCAC_site9854]” the “gcPBM binding intensity (ln)” value was 7.71.
With “AATATTGTATATAATAAACACACAATATTAAAAATA [CACACA_site8262]” the “gcPBM binding intensity (ln)” value was 6.99.
For “AAAAAAAAAAAAGAAAAATATATATATAAATAAATA [GTGCAC_negctrl_site569]”, the “gcPBM binding intensity (ln)” value was 6.98.
In the case of “AATATTTATGGGTGCACACAAACATACAGATATATA [CACACA_site5810]”, the “gcPBM binding intensity (ln)” value is reported as 12.1.
With AATTTATATAATTTTGTGCACAATATTCATGTATAT the “gcPBM binding intensity (ln)” value was 8.93.
In the case of “AAGATTAGGTTAATTAGTACTTATTATATTGTAATG [XGTACX_site3653]”, the “gcPBM binding intensity (ln)” value is reported as 6.85.
With “TATATAACATATAACACACATACTTAGTATTACATA [CACACA_site3099]” the “gcPBM binding intensity (ln)” value was 7.
With “TTCAATAGTAAGTATACACACATATAAATAAATAAA [CACACA_site7295]” the “gcPBM binding intensity (ln)” value was 6.91.
With “TTCATTAAAATTATTACACACAGTTCTTCAACCAAA [CACACA_site3504]” the “gcPBM binding intensity (ln)” value was 6.84.
In the case of “ATATCAAATTCTGAAACACACAAAATTACACCTCTA [CACACA_site169]”, the “gcPBM binding intensity (ln)” value is reported as 7.06.
For “ATATATCATGCCAAGGGTACAAATGTGTAGTTGAAA [XGTACX_site2820]”, the “gcPBM binding intensity (ln)” value was 7.16.
In the case of “ATTTAAAAGTTGGTAGTGCATTAAAAATAACAAAAA [GTGCAC_site9835]”, the “gcPBM binding intensity (ln)” value is reported as 8.96.
For “ATAATATATACTATATGTACATATCTTTTCCTCTTT [XGTACX_site5553]”, the “gcPBM binding intensity (ln)” value was 7.1.
For “ATATGGTGATATAGGTGTACATTTTGATGCTTATTT [XGTACX_site4283]”, the “gcPBM binding intensity (ln)” value was 6.95.
For “ATATAAAATACATGGGTGCAATATATTAAACAAATA [GTGCAC_site9421]”, the “gcPBM binding intensity (ln)” value was 10.8.
With “TTTTTTTGTTTTGTTTTTTTTTTTTTTTTTTTTTTG [CACACA_negctrl_site570]” the “gcPBM binding intensity (ln)” value was 6.76.
With “TATATATCAATATTTACACACATGCGCCCACATAAA [CACACA_site7185]” the “gcPBM binding intensity (ln)” value was 7.57.
For “ATATATATATAGTGCACACTTAAGAATATAAAGAGG [CACACA_site1151]”, the “gcPBM binding intensity (ln)” value was 10.1.
With ATATATATTATGTGTGTGCACTTTTGTTATTATTAT the “gcPBM binding intensity (ln)” value was 10.4.
For “TATTAAATATATATTACATGCAAAAAAAAAAAACAA [TGCATGCA_site705]”, the “gcPBM binding intensity (ln)” value was 7.13.
